From PubChem BioAssay AID743279 (National Center for Advancing Translational Sciences (NCATS), 2014)
The whole screen tested about 360,000 compounds, of which about 17,000 (4.7%) were called active. About 5% were inconclusive and are not listed. The sample holds actives, similar compounds and a random draw of the others, so the mix is not that of the screen. Cut-off read from the data, not from the text of the source: active = activity change below about -50%; inconclusive = mostly about -30% to -49%; inactive = weaker than that.
% is set by controls: 0 for no effect and ±100 for the full control effect.

Assay: qHTS for Inhibitors of Inflammasome Signaling: IL-1-beta AlphaLISA Primary Screen
Settings: THP-1 LPS/ATP IL-1B secretion, 16 h; at 57.5 µM, stronger effect = lower value
How it was run: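 THP-1 cells pretreated 1 hr with compounds (up to 57.5 uM final), then stimulated with LPS (250 ng/mL final) plus ATP (1.25 mM final); secreted IL-1B measured by AlphaLISA after 16 hr, decreased signal indicating inhibition.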
With `CC(=O)c1cccc(-c2cnc3c(NC=O)cc(-c4ccccc4Oc4ccccc4)cn23)c1` the activity change was 98.2% (inactive).
In the case of `COc1ccc(S(=O)(=O)N2CCCCC2)cc1C(=O)NC1CCS(=O)(=O)C1` (stereo unspecified), the activity change is reported as -14.7% (inactive).
For `Cc1cc2c(cc1C)N1C(=O)c3cc4ccccc4cc3NC(=O)C1C(=O)N2` (stereo unspecified), the activity change was 0% (inactive).
For `CNC(=O)C[C@H]1C(=O)N(c2ccc(OC)cc2)C[C@@H]1Cc1ccccc1`, the activity change was -12.1% (inactive).
In the case of `Cc1nc2sc3c(c2c(=O)n1NC(=O)CCl)CCCC3`, the activity change is reported as -80.7% (active).
In the case of `Cc1ccc(C)c(C(O)c2ncc(-c3cccc4ccccc34)[nH]2)c1` (stereo unspecified), the activity change is reported as 4.1% (inactive).
For `O=C(Nc1ccc2c(c1)OCCO2)C(C1CC1)N1CCC(Cc2ccccc2)CC1` (stereo unspecified), the activity change was 11.6% (inactive).
For `COc1ccc(-c2cc3ncccc3cn2)cc1`, the activity change was 15.7% (inactive).
With `Cc1ccc(C(=O)Nc2ccccc2-c2ccccc2)cc1S(=O)(=O)Nc1ccccc1` the activity change was -69.2% (active).
With `COc1ccc(C(=O)Nc2sc(C)c(C)c2CN2CCOCC2)cc1` the activity change was 14% (inactive).
For `CCN(CC)c1ccc(NC(=O)c2ccc(=O)[nH]c2)cc1S(=O)(=O)Nc1ccc(OC)cc1`, the activity change was -3.18% (inactive).
In the case of `CC1Cc2[nH][nH]c(=O)c2C(C2CC2)O1` (stereo unspecified), the activity change is reported as -5% (inactive).
In the case of `Cc1ccc(CN(C(=O)c2sc3ccccc3c2Cl)C2CCS(=O)(=O)C2)cc1` (stereo unspecified), the activity change is reported as -2.89% (inactive).
For `O=C(CCC(=O)OCc1ccc(Cl)cc1)Nc1ccccc1`, the activity change was 15% (inactive).
In the case of `NC(CSC1(c2ccccc2)c2ccccc2-c2ccccc21)C(=O)O` (stereo unspecified), the activity change is reported as 24.5% (inactive).
For `CCNC(=O)C1(C)CCCN(C(=O)c2c(C)noc2C)C1` (stereo unspecified), the activity change was 25% (inactive).
For `CCCCCCCCN1C(=O)[C@H](CC(=O)NCc2cccc3ccccc23)C[C@@]2(C(=O)OC)CCCCC=C12`, the activity change was -30% (inactive).
For `CCN(CC)CCNC(=O)c1sc2ncn(CC(=O)Nc3ccc(C)c(Cl)c3)c(=O)c2c1C`, the activity change was -75.6% (active).
With `COc1ccc(CNC(=O)COC(=O)C2=Cc3ccccc3OC2)cc1` the activity change was 1.65% (inactive).
For `O=C(OC12CC3CC(CC(C3)C1)C2)c1ccc(NCc2cc(O)ccc2O)cc1`, the activity change was -102% (active).
With `COC(=O)[C@H](Cc1ccccc1)NC(=O)Nc1ccc(S(N)(=O)=O)cc1` the activity change was 9.1% (inactive).
For `COc1cc(C=O)c(Br)cc1OCC(=O)NCc1ccccc1`, the activity change was -25.7% (inactive).
For `CC(C)C[C@@H](COCc1ccc(Cl)cc1)N1CCN(C(=O)c2ccc(Cl)cc2Cl)CCC1=O`, the activity change was -52.8% (active).
With `COc1ccc(-c2cc(NC(C)=O)c3ncc(-c4cc(OC)c(OC)c(OC)c4)n3c2)cn1` the activity change was 41.4% (inactive).
For `O=C1OC(OC(=O)c2ccccc2Br)C(N2CCOCC2)=C1Cl` (stereo unspecified), the activity change was -12.8% (inactive).
For `CCOC(=O)C1=C(N)N(c2ccc(C)cc2)C2=C(C(=O)CCC2)C1c1cccs1` (stereo unspecified), the activity change was -55.3% (active).
With `CCOC(=O)[C@]12CCCC=C1N(CCC1=CCCCC1)C(=O)[C@H](CC(=O)N1CCSCC1)C2` the activity change was 15.1% (inactive).
For `OCC(O)C1OCOC(C(O)CO)C1O` (stereo unspecified), the activity change was -2.84% (inactive).
With `CCc1nc2c(OCc3ccc(C(=O)OC)cc3)cccn2c1N(C)C(=O)C(C)C` the activity change was -12% (inactive).
In the case of `COc1ccc(C(=O)/C=C/c2ccc(OC3CSC3)cc2)cc1`, the activity change is reported as -99.6% (active).
With `Cc1ccc(-c2c(N)nc3ncccn23)cc1` the activity change was 7.85% (inactive).
For `COc1cccc(-c2cc(NC(C)=O)c3ncc(-c4cccc(C(C)=O)c4)n3c2)c1`, the activity change was 7.02% (inactive).
In the case of `COc1ccc2c(c1OC)C(=O)OC2Nc1nc(-c2ccccc2)cs1` (stereo unspecified), the activity change is reported as -117% (active).
For `CC(=O)N/C(=C\c1ccc(F)cc1)C(=O)NC(Cc1ccccc1)C(=O)O` (stereo unspecified), the activity change was 41.6% (inactive).
For `O=C(Cc1ccc(S(=O)(=O)N2CCOCC2)s1)NCCC(c1ccccc1)c1ccccc1`, the activity change was 17% (inactive).
For `COc1ccc(CC(=O)Nc2ccccc2NC(=O)c2ccco2)cc1OC`, the activity change was 12.9% (inactive).
With `CCCCCOc1ccc(/C=C/C(=O)NCCc2nc3ccccc3[nH]2)cc1OC` the activity change was -2.9% (inactive).
In the case of `O=C(COC(=O)/C=C/c1ccc2c(c1)OCO2)NC1CCS(=O)(=O)C1` (stereo unspecified), the activity change is reported as -29.2% (inactive).
In the case of `CCOC(=O)C1=NOC(Cn2cc(C(C)=O)c(=O)[nH]c2=O)C1` (stereo unspecified), the activity change is reported as -0.897% (inactive).
With `CCOc1c2ccc(C(=O)NCc3ccc4c(c3)OCO4)cc2nn1C` the activity change was -4.17% (inactive).
For `CN1C(=O)c2ccc(C(=O)Nc3ccc(Br)cn3)cc2C1=O`, the activity change was -0.113% (inactive).
With `CCCC(C)n1[nH]c(=O)c2c(C)cc(C)nc21` (stereo unspecified) the activity change was -13.2% (inactive).
For `Cc1ccc(C2=NN(C(=O)CSc3nc(N)cc(N)n3)C(c3ccco3)C2)cc1` (stereo unspecified), the activity change was -23.3% (inactive).
For `CC(C)(C)OC(=O)NCCCCCNC(=O)c1nc[nH]c1C(=O)NCc1ccccc1`, the activity change was 11% (inactive).
In the case of `CCc1nc2c(OCc3ccc(Cl)cc3Cl)cccn2c1N(C)C(=O)C(C)C`, the activity change is reported as -84.1% (active).
In the case of `COc1cnn(-c2ccc([N+](=O)[O-])cc2)c(=O)c1Cl`, the activity change is reported as -16.9% (inactive).
With `COCCCN(C(=S)Nc1c(C)cc(C)cc1C)C(C)c1ccncc1` (stereo unspecified) the activity change was 0% (inactive).
With `COc1ccc(C/C(N)=N/OC(=O)c2ccco2)cc1OC` the activity change was 9.63% (inactive).
With `Nn1cnnc1N/N=C/c1cc([N+](=O)[O-])c(Cl)cc1Cl` the activity change was -61.8% (active).
With `CC(C)OC(=O)CC(=O)CC(O)c1cccc([N+](=O)[O-])c1` (stereo unspecified) the activity change was 19.7% (inactive).
In the case of `O=[N+]([O-])c1ccc2[nH]c3c(c2c1)CCCC3O` (stereo unspecified), the activity change is reported as -14.8% (inactive).
In the case of `O=C(COC(=O)/C=C/c1ccc(OC(F)F)cc1)NC1CCCCC1`, the activity change is reported as 17.5% (inactive).
For `CC(NC(=S)Nc1ccccc1)C1COc2ccccc2O1` (stereo unspecified), the activity change was -4.51% (inactive).
With `Cc1ccc2c(c1)C1CN(C)CCC1N2C(=S)Nc1ccc(Cl)cc1Cl` (stereo unspecified) the activity change was -84.8% (active).
With `CCN1CCC(O)(/C=C/c2ccc(C)cc2)C(C(=O)/C=C/c2ccc(C)cc2)C1` (stereo unspecified) the activity change was -1.25% (inactive).
With `Cc1ccc(C(=O)N[C@H](C(=O)N2CCN(c3ncccn3)CC2)C(C)C)cc1` the activity change was -11.5% (inactive).
